IL-1B inflam inh – inhibitors of inflammasome signaling (IL-1 beta secretion); activity change, % at 57.5 µM; actives 4.7% (n = 360,000); THP-1 LPS/ATP IL-1B secretion, AlphaLISA, 16 h; active compounds read low; AID 743279; in the data active = activity change below about -50%; inconclusive = mostly about -30% to -49%
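THP-1 cells pretreated 1 hr with compounds (up to 57.5 uM final), then stimulated with LPS (250 ng/mL final) plus ATP (1.25 mM final); secreted IL-1B measured by AlphaLISA after 16 hr, decreased signal indicating inhibition.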
KB-3-1 cytotox – KB-3-1 parental cell cytotoxicity. KB-3-1 viability, CellTiter-Glo ATP luminescence, 72 h. Potency, µM (doses to about 46.1 µM), most hits filed as cytotoxic. actives 1.4% (n = 400,000). AID 1347075; note: potency is the fitted concentration of half-maximal effect; nearly all actives have a fitted effect of over 60% in size
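KB-3-1 parental drug-naive adenocarcinoma cells in DMEM/10% FBS, incubated 72 h at 37 C with pin-transferred compounds across a concentration series. Viability by CellTiter-Glo luminescence; concentration-response curves fitted after normalization.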
HT1080-NT tox – kills 2HG-producing HT-1080-NT fibrosarcoma cells; HT-1080-NT fibrosarcoma viability, CellTiter-Glo ATP luminescence, 48 h; Potency, µM (series often up to 46.1 µM), inactives show top-dose activity, negative = less viability, hits mostly cytotoxic; actives 1.6% (n = 360,000);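 note: NT is the 2HG producing partner of a matched IDH1 knockdown line; potency is the fitted concentration of half-maximal effect; 0% = DMSO-treated cells and -100% = media-only wells without cells; nearly all actives have a fitted effect of over 55% in size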
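Luminescent CellTiter-Glo readout after 48 hours of compound exposure at 37 degrees C defined viability of HT-1080-NT cells. Activity was normalized to DMSO wells and cell-free media wells; concentration-response curves were fitted and assigned curve classes.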
HT1080 IDH1KD tx – toxicity to HT-1080 IDH1 knockdown cells (counter line); HT-1080 IDH1 knockdown viability, ATP luminescence, 48 h; Potency, µM (titrated, usually from 46.1 µM), for the others: top-dose activity, negative = toxicity, most hits filed as cytotoxic; actives 2% (n = 360,000); AID 686971;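 note: potency is the fitted concentration of half-maximal effect; 0% = DMSO wells and -100% = cell-free medium wells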
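Using the IDH1-knockdown HT-1080 line run in the same batch and compound series as the NT line, viability after 48 h at 37 °C was determined by CellTiter-Glo luminescence and expressed as % activity.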
KB-V1 MDR tox – KB-V1 MDR subline cytotoxicity; KB-V1 MDR cells viability, CellTiter-Glo, 72 h; Potency, µM (series often up to 46.1 µM), usual class: cytotoxic; actives 3.4% (n = 400,000); AID 1347076; note: potency is the fitted concentration of half-maximal effect; nearly all actives have a fitted effect of over 60% in size
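Readout: CellTiter-Glo luminescence, 10 min after addition. Cells: KB-V1 MDR subline, 72 h at 37 degrees C with compound. Analysis: corrected, normalized data fitted to concentration-effect curves.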
Active calls of the source: *; i = inactive; ? = inconclusive; / = no result shown; [ ] = dose if it differs, or a comment. Shown are actives, neighbours in structure and some others; about 8.8% of the full set was active somewhere. Unless noted, calls come from the whole dose curve; as a rule, active = well fitted curve in the direction sought with a large enough effect; inconclusive = small, poorly fitted or top-dose-only effect, or another doubt; inactive = no such curve, though single readings can be large; an effect the other way counts as inactive or inconclusive. Unless noted, % is set by controls: 0 for no effect and ±100 for the full control effect.

SMILES	IL-1B inflam inh	KB-3-1 cytotox	HT1080-NT tox	HT1080 IDH1KD tx	KB-V1 MDR tox
CCOc1ccc(NC(=O)c2cc3ccccc3cc2OC)cc1	5	?	?	23µM*	?
CCOc1ccc(/C=N/NC(=O)c2ccncc2)cc1OC	11	i	2%	-4%	i
COc1ccc(CNC(=O)CCc2nc3cccnc3n2Cc2ccc(OC)cc2)cc1	/	i	/	/	i
Cc1ccc([N+](=O)[O-])c(NC(=O)COC(=O)CCNS(=O)(=O)c2cccs2)c1C	8	i	7%	4%	i
COc1ccc(/C=C/C(=O)N(C)c2ccccc2C(=O)O)cc1	-1	i	3%	14%	i
COc1cccc(C=NNc2nnc(NN=Cc3cccc(OC)c3OC)c3ccccc23)c1OC	-63*	?	-16%	-11%	?
C=CCn1c2ccccc2c2nnc(SCCCn3c(=O)[nH]c4ccccc43)nc21	-79*	?	?	16µM*	?
O=c1c2ccccc2sn1-c1cc(S(=O)(=O)N2CCOCC2)ccc1N1CCOCC1	-102*	i	?	?	?
COc1ccc(NC(=O)C2=Cc3ccccc3OC2)cc1	-51*	i	-13%	26%	?
C=CCN(c1ccccc1)S(=O)(=O)c1cccc(C(=O)N(CC)CC(=O)Nc2c(F)cccc2F)c1	0	i	-3%	13%	?
C=C[C@]1(C)C=C2C(=O)[C@@]3(O)OC(=O)[C@@]4(CCCC(C)(C)[C@H]34)[C@@]2(O)CC1	-113*	4.6µM*	2.9µM*	2.9µM*	?
O=C(Cn1c(=O)c(C(F)(F)F)nc2ccccc21)Nc1ccc(Br)cc1F	/	i	/	/	i
COCCC(=O)N1CCC(Oc2ccc(C(=O)NCCSC)cc2)CC1	8	i	13%	19%	i
Cn1c(=O)[nH]c(=O)c2c1nc(CN1CCN(c3cccc(Cl)c3)CC1)n2CCCc1ccccc1	-13	i	-1%	-2%	i
Cc1cc(/C=N\NC(=O)CC(=O)NC2CCCCC2)c(C)n1-c1cccc(Cl)c1Cl	-5	?	-15%	-19%	23µM*
COC(=O)c1cc(C)[nH]c2c(C)cc3nc4ccccc4c3c12	-98*	i	?	?	?
Cc1cc(NC(=O)C(C)SCC(=O)N(Cc2ccccc2)c2ccccc2)no1 (stereo not drawn)	5	?	-10%	-23%	6.5µM*
CCc1ccc(-n2nc(C)c3c(C)cc(=O)n(CC(=O)NCc4ccc(C)cc4)c32)cc1	/	i	/	/	i
CC(=O)Nc1ccccc1C(=O)C(=O)Nc1ccc(C)c(C)c1	-10	i	8%	16%	?
O=C(N/N=C/c1ccc[nH]1)c1ccccc1OCc1ccc(F)cc1	-1	i	0%	-1%	i
COc1ccc2c(c1)[C@H]1[C@H](CO2)[C@H](c2ccccc2)[C@]2(C)C(=O)Nc3ccc(F)cc3C(=O)N12	-57*	?	?	?	?
COc1cccc(N/C(SCc2ccccc2F)=C(/C#N)C(=O)NCc2cccs2)c1	-15	i	-20%	-25%	16µM*
Cc1cc(C)c(NC2=CC(=O)CC(C)(C)C2)c(C#N)c1	28	i	6%	-23%	23µM*
O=C1[C@H]2[C@H](C=CC[C@H]2C(=O)N2CCN(c3ccccc3)CC2)CCN1Cc1ccc(Cl)c(Cl)c1	-51*	i	0%	-5%	?
c1ccc2c(c1)CCCC2C1=NCCN1 (stereo not drawn)	3	i	?	8%	i
SMILES	IL-1B inflam inh	KB-3-1 cytotox	HT1080-NT tox	HT1080 IDH1KD tx	KB-V1 MDR tox
CCCCCCCCCCCCCCCC[N+](C)(C)Cc1ccc(F)cc1	-74*	?	3%	-23%	i
CCOc1cc(S(=O)(=O)n2cc(-c3ccc(F)cc3)c(N)n2)cc(OCC)c1OCC	-7	?	-18%	-10%	16µM*
CC(=O)Nc1ccc(NC(=O)C(C)OC(=O)C2(c3ccccc3F)CCCC2)cc1 (stereo not drawn)	61	i	4%[9.24 µM]	-26%	i
c1ccc(-c2cc3c(N4CCOCC4)ncnc3s2)cc1	-62*	i	?	?	?
N#C/C(=C(/O)c1ccccc1F)c1nc2cc(C(F)(F)F)ccc2s1	-9	i	-7%	-8%	i
CCCN(C(=O)COC(=O)c1nc2nc(C)cc(C)n2n1)C1CCS(=O)(=O)C1 (stereo not drawn)	10	i	0%[9.24 µM]	3%	?
Cc1c(NS(=O)(=O)c2ccc3c(c2)Cc2ccccc2-3)c(=O)n(-c2ccccc2)n1C	8	i	12%	9%	i
Nc1nc(N)c2cc(S(=O)(=O)c3ccc4ccccc4c3)ccc2n1	8	i	8.2µM*	3.3µM*	i
CCCCN(C)C(=O)c1[nH]c(C(F)(F)F)nc1-c1ccccc1	0	i	1%	-1%	i
COc1ccc(-c2csc(NC(=O)C3CC(=O)N(Cc4ccco4)C3)n2)cc1 (stereo not drawn)	-61*	i	-16%	-16%	?
CCN(CCCNc1cc2c(c(N)c1S(=O)(=O)O)C(=O)c1ccccc1C2=O)c1ccccc1	-14	i	-3%	-10%	i
CCOC(=O)c1sc(NC(=O)CCN2C(=O)c3cccc([N+](=O)[O-])c3C2=O)c(C(=O)OCC)c1C	-1	i	16%	0%	?
Fc1ccc(-c2nnc3ccc(N4CCc5ccccc5C4)nn23)cc1	-89*	i	0%	-20%	?
Fc1ccc(CNC(=S)NC2CCCC2)cc1	-142*	?	-24%	?	?
Cc1ccc(NC(=O)COc2cccc(Oc3ccccc3)c2)cc1S(=O)(=O)N1CCOCC1	18	16µM*	-10%	-11%	12µM*
COc1ccc(NC(=O)c2cccc(-n3c(C)ccc3C)c2)c(OC)c1	-61*	?	-16%	-26%	?
CCOc1ccccc1CNC(=O)CN1C(=O)c2cccnc2Oc2ccc(C)cc21	/	i	/	/	i
Cc1ccc(S(=O)(=O)N2CCN(C(=O)COC(=O)c3ccc(Cl)c(S(N)(=O)=O)c3)CC2)c(C)c1	-10	i	7%	7%	i
CCc1ncc(CN2CCC(C(=O)Nc3cccc(-c4cscn4)c3)CC2)cn1	-3	/	1%	-2%	/
Brc1cccc(-c2nnc(SCc3nc4ccccc4[nH]3)o2)c1	-56*	i	11%	-2%	i
O=C(CSc1nnc(-c2ccc(O)cc2)n1Cc1ccccc1)NNC(=O)c1ccc(Br)cc1	-66*	i	-7%	-5%	i
CCSc1cc(C)nc2c(-c3ccccc3)cnn12	24	?	-1%	-21%	?
